# From the supplement of paper PMC10849652
# Of roughly 7,900 targets only a part is listed; those with a hit were picked by preference. About 0.6% of all pairs of compound and target were hits. Values without a mark were called inactive.
# How the values were obtained:
# Assay in all cases: log2 fold change, soluble protein after heating vs DMSO (PISA); higher = thermal stabilisation; K562 cells, 10 uM, 30 min; active = over 0.2 and 3.5 SD of the protein, either way, in both replicates (recomputed)
# [1] = compound: C1=CC=C(C=C1)[C@H](COC2=CC3=C(C=C2)NC(=O)N3)NC(=O)C4=CC=CN(C4=O)CC5=CC(=C(C=C5)F)F
# Procedure, shortened: (§1)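 K562 cells (2×10^6 cells/mL) were treated with 10 μM compound for 30 min, and aliquots were heated for 3 min over 48°C-58°C. Pooled aliquots were extracted in PBS with 0.5% NP-40 at 4°C, and the supernatant after 21,000xg for 90 min was measured by TMTpro 16plex LC-MS/MS with channel sums equalised. Reported thermal stability, relative to control samples and from duplicates, is a log2 fold change.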
# [2] = compound: CC1=C(SC2=C1C(=N[C@H](C3=NN=C(N32)C)CC(=O)N)C4=CC=C(C=C4)Cl)C
# Procedure, shortened: as §1
# [3] = compound: CC1=C2C(=CC=C1)N=C(N(C2=O)C3=CC=CC=C3C)CN4C=NC5=C(N=CN=C54)N
# Procedure, shortened: as §1
# [4] = compound: Cc1sc2c(c1C)C(c1ccc(Cl)cc1)=N[C@@H](CC(=O)OC(C)(C)C)c1nnc(C)n1-2
# Procedure, shortened: as §1
# [5] = compound: c1ccc([C@@H]2C[C@H]2NC2CCNCC2)cc1
# Procedure, shortened: as §1
# UniProt Q9UEY8, sequence (Q9UEY8 whole entry, looked up): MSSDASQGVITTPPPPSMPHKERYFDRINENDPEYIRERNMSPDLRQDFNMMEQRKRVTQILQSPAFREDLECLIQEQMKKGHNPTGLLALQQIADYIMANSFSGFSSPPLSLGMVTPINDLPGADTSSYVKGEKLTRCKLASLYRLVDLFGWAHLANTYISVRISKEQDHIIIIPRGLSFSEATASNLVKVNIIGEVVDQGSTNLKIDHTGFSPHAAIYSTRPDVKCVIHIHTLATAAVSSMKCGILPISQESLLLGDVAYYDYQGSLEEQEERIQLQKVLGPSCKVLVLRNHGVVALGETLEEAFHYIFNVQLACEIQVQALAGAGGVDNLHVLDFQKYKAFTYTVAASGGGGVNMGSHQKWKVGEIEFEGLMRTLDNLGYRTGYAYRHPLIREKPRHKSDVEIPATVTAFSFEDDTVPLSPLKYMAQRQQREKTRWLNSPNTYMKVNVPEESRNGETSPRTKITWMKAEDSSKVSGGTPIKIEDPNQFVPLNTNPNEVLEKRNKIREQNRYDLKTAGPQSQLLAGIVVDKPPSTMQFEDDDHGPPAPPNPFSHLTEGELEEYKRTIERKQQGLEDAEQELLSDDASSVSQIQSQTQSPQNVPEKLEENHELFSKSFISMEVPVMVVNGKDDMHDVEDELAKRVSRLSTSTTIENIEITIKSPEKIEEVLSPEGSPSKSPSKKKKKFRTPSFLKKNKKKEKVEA
# UniProt Q9H8Y5, sequence (Q9H8Y5 whole entry, looked up): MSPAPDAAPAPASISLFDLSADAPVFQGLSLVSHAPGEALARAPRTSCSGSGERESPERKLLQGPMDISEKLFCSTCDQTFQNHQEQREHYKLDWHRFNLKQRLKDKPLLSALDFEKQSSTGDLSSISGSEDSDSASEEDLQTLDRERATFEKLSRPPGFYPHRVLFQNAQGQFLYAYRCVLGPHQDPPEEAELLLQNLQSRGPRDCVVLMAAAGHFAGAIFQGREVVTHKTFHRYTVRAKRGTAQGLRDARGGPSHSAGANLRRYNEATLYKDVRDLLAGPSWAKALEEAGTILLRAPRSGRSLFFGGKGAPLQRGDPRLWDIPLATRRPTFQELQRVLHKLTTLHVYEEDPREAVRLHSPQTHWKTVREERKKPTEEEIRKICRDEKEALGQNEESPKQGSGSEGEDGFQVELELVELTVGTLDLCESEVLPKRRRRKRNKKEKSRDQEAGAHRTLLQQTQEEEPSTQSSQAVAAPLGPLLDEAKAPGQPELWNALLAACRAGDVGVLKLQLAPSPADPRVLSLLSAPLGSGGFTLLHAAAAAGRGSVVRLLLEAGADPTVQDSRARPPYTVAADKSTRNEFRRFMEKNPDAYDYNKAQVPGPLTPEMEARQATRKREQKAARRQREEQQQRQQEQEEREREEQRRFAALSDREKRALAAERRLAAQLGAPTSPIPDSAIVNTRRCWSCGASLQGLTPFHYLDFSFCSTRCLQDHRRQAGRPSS
# UniProt Q00973, sequence (Q00973 whole entry, looked up): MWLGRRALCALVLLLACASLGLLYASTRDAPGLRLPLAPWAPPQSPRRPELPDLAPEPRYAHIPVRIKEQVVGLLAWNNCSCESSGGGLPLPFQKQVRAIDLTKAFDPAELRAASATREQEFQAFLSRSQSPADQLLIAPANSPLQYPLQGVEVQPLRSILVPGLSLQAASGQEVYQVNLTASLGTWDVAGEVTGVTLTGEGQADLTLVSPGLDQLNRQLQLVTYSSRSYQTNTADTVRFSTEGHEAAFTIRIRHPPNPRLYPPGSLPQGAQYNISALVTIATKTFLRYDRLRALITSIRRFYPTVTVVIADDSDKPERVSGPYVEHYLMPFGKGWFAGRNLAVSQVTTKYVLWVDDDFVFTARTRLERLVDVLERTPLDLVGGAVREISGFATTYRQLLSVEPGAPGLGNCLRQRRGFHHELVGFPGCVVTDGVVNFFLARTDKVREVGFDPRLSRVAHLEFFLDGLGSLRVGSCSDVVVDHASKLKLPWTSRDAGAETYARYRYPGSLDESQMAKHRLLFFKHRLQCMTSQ
# UniProt Q9H0E9, sequence (Q9H0E9 whole entry, looked up): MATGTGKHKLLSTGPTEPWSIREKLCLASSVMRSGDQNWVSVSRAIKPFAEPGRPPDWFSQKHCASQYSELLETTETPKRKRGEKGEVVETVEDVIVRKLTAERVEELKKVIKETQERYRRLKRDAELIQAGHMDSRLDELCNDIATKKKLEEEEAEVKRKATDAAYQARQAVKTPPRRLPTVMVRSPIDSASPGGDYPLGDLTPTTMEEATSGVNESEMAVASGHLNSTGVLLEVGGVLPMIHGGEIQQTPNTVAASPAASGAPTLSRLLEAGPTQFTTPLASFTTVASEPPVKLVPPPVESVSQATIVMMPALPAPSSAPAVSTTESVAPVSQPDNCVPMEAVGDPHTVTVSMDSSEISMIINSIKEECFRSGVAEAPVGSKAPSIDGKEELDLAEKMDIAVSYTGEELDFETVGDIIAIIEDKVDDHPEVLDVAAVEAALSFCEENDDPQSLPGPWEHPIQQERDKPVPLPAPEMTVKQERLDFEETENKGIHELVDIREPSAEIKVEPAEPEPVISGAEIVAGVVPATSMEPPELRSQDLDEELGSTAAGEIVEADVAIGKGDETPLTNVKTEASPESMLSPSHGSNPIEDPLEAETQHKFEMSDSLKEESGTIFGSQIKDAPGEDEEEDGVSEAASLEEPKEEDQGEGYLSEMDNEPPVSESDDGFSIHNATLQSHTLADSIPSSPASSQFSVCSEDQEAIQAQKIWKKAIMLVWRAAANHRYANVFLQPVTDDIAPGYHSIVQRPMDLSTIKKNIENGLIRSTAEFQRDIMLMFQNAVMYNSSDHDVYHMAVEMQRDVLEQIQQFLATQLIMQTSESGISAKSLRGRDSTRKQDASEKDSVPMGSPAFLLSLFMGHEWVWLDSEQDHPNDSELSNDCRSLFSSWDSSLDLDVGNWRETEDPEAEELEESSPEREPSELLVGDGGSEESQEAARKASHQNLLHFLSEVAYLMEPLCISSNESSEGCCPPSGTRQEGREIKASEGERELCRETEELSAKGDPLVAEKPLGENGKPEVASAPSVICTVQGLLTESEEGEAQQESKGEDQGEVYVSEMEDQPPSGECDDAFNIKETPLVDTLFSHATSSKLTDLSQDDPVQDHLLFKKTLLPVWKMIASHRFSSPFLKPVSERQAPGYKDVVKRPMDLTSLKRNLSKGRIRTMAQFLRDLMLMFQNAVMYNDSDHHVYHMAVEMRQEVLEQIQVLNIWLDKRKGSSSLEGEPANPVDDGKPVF
# UniProt Q9UKV3, sequence (Q9UKV3 whole entry, looked up): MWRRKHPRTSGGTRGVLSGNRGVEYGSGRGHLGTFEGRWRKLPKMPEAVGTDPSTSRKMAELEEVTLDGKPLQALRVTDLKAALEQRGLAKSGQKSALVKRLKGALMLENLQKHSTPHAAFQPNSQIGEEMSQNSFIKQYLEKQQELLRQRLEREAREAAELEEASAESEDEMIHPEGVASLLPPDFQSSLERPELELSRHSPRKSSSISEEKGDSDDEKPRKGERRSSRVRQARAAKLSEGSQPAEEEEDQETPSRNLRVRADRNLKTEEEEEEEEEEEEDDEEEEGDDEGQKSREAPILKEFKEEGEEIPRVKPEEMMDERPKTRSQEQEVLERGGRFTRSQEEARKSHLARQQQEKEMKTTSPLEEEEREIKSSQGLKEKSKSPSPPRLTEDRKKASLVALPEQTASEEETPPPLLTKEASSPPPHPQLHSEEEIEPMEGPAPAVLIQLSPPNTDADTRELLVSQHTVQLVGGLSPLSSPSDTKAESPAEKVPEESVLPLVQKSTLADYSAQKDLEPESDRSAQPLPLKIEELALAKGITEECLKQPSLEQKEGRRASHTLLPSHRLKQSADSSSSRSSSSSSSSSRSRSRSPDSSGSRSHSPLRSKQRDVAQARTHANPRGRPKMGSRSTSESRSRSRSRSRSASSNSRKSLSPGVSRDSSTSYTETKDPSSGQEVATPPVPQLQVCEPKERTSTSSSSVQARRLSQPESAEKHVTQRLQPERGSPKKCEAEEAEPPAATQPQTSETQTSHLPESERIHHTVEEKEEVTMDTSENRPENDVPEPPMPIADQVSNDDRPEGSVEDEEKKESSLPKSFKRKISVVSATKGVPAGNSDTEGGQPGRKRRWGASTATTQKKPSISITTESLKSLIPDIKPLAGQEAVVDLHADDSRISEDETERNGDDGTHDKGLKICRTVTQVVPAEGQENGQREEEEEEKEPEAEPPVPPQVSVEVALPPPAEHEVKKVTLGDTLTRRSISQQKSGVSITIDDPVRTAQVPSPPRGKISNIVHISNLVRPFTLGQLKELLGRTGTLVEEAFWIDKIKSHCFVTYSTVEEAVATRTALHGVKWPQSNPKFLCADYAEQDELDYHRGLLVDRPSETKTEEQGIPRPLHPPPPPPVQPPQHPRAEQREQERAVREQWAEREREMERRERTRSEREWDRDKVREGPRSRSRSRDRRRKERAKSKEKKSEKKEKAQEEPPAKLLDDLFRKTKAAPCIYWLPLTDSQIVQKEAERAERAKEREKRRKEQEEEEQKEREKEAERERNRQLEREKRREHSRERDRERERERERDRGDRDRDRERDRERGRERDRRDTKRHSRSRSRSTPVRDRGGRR
# UniProt Q07960, sequence (Q07960 whole entry, looked up): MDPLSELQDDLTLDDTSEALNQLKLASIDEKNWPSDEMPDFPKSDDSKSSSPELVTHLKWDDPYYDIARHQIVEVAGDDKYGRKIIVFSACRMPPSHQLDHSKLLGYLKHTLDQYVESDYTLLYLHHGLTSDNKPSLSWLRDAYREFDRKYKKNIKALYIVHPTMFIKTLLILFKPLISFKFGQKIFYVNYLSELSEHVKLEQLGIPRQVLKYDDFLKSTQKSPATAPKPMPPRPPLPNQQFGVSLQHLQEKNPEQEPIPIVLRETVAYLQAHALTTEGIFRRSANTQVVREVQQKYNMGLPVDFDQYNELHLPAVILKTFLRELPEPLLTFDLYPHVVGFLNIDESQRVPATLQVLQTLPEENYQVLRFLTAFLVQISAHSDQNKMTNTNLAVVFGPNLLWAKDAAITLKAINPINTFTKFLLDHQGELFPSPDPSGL
Target,log2 fold change [1],log2 fold change [2],log2 fold change [3],log2 fold change [4],log2 fold change [5]
APH1A (UniProt Q96BI3),-0.015,0.009,-0.21,-0.08,-0.153
ABCB6 (UniProt Q9NP58),0.001,0.003,0.05,-0.049,0.012
ARFGAP2 (UniProt Q8N6H7),-0.006,0.039,0.086,-0.033,0.006
ADAMTS5 (UniProt Q9UNA0),0.149,0.106,0.152,-0.076,-0.028
ATP12A isoform 2 (UniProt P54707),-0.027,0.062,0.052,-0.044,-0.043
BRAF (UniProt P15056),-0.04,0.075,0.041,-0.018,-0.027
ARGLU1 (UniProt Q9NWB6),0.072,-0.117,-0.013,0.01,0.096
BID isoform 2 (UniProt P55957),-0.036,0.059,0.081,-0.076,-0.053
ALG14 (UniProt Q96F25),-0.008,0.019,0.241,0.051,0.006
ANKZF1 (UniProt Q9H8Y5),-0.113,-0.037,-0.01,0.15,-0.008
BRD8 (UniProt Q9H0E9),0.027,-0.009,0.023,0.009,0.021
BCLAF1 (UniProt Q9NYF8),0.031,0.027,-0.118,-0.013,0.047
ANKRD29 (UniProt Q8N6D5),-0.012,0.199,0.248,-0.029,-0.079
BCCIP (UniProt Q9P287),-0.044,-0.018,0,-0.037,-0.062
ALG11 (UniProt Q2TAA5),0.001,0.085,0.144,-0.051,-0.021
ARFIP1 (UniProt P53367),0.04,0.042,0.051,-0.065,-0.03
ARHGAP4 isoform 2 (UniProt P98171),0.211,-0.101,-0.069,-0.122,0.008
ARHGAP1 (UniProt Q07960),-0.02,0.023,0.047,-0.005,0.002
AGPAT3 isoform 3 (UniProt Q9NRZ7),-0.012,0.064,0.021,-0.048,-0.024
AP2S1 (UniProt P53680),-0.013,-0.007,-0.036,0.037,0.043
AHCYL1 (UniProt O43865),0.057,-0.004,0.014,-0.03,-0.037
BOP1 (UniProt Q14137),0.096,-0.099,0.01,-0.036,-0.01
ALDH6A1 (UniProt Q02252),0.082,0.124,0.128,-0.07,0.019
ATP2A3 isoform 2 (UniProt Q93084),-0.01,0.035,0.036,-0.002,0.01
BRIX1 (UniProt Q8TDN6),0.093,-0.349,-0.242,0.244,-0.007

Target,log2 fold change [1],log2 fold change [2],log2 fold change [3],log2 fold change [4],log2 fold change [5]
BCL9L (UniProt Q86UU0),0.001,-0.028,0.019,0.051,0.05
AURKA (UniProt O14965),0,0.148,0.018,0.009,-0.038
AFG1L (UniProt Q8WV93),0.025,0.096,-0.008,-0.074,-0.129
AARS2 (UniProt Q5JTZ9),-0.047,0.081,0.044,0.005,-0.016
ADK (UniProt P55263),0.026,0.036,0.154,-0.008,-0.057
ACIN1 (UniProt Q9UKV3),0.003,0.095,0.038,0.023,-0.018
ACACB (UniProt O00763),-0.044,-0.053,0.025,0.084,0.007
ATF7 isoform 6 (UniProt P17544),-0.097,0,-0.187,0.184,-0.034
ACADVL isoform 3 (UniProt P49748),0.019,0.05,0.009,-0.011,-0.018
ADPRHL2 (UniProt Q9NX46),-0.09,0.08,0.034,-0.057,-0.087
BYSL (UniProt Q13895),0.001,-0.085,-0.09,0.02,-0.042
BRD4 (UniProt O60885),-0.116,2.22 (active),0.141,1.99 (active),0.029
AUNIP isoform 2 (UniProt Q9H7T9),–,0.031,0.086,-0.001,-0.014
ADD3 isoform 2 (UniProt Q9UEY8),–,-0.075,-0.038,0.007,0
AFDN isoform 1 (UniProt P55196),0.038,-0.119,0.029,–,0.177
ALDH2 isoform 2 (UniProt P05091),-0.092,–,0.379,0.074,–
ACSL6 isoform 1 (UniProt Q9UKU0),0.012,–,0.29,-0.009,–
ANGEL1 (UniProt Q9UNK9),-0.256,–,-0.172,-0.042,–
AZI2 (UniProt Q9H6S1),0.034,–,-0.047,0.136,–
"BRAF, A0A2R8Y8E0",–,–,–,0.162,–
B4GALNT1 (UniProt Q00973),-0.029,-0.068,-0.001,-0.102,-0.062
APOBEC3G (UniProt Q9HC16),0.089,–,0.436,0.147,–
AGPAT5 (UniProt Q9NUQ2),-0.015,0.064,0.007,-0.008,-0.025
AIF1 (UniProt P55008),-0.114,–,0.04,–,–
